m-calpain inh: calpain II (pig) inhibition; purified calpain II, fluorogenic peptide substrate, 30 min; inhibition, % at 16 µM; actives 0.37% (n = 220,000);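 active = inhibition above about 50%, limit read from the data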
Cl transport mod: modulators of human KCC2 chloride dependent transport; KCC2 cells, thallium flux FluoZin-2 fluorescence; B-score of Tl+ flux slope (higher = more flux/activation; lower = inhibition) at 10 µM; actives 2.2% (n = 190,000); AID 1456;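 active = thallium flux slope and its plate-corrected score both differing from the plate sample mean at a set confidence after two filtering rounds, in either direction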;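 note: slope of fluorescence scaled to starting intensity during 10 to 20 s after thallium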
WT yeast gro inh: growth inhibition of WT yeast, mitochondrial fusion screen | mitochondrial fusion phenotypic screen, WT strain | actives 2.1% (n = 190,000) | inhibition, % at 10 µM; in the data active = inhibition above about 58%; tested in S. cerevisiae
ROMK primary: human ROMK K+ channel modulation, primary screen; P48048; Tet-inducible ROMK, thallium flux fluorescence; actives lie on both sides; B-score at 10 µM; actives 2% (n = 130,000);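 active = signal ratio slope over the read window, or its plate-corrected B-score, at least 3 SD from the plate mean, either direction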;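 note: B-score of the F/F0 ratio slope over 7 to 12 s after thallium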
Lmaj promast: reduces viability of Leishmania major promastigotes. inhibition, % at 10 µM. actives 9% (n = 200,000). resazurin fluorescence viability; in the data active = inhibition above about 50%;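 note: promastigotes grown with compound for 44 hours at 28 °C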
Numbers without * were called inactive; . = not tested or not shown. Most compounds without a hit are left out; they make up all but 12% or so of the library.

SMILES	m-calpain inh	Cl transport mod	WT yeast gro inh	ROMK primary	Lmaj promast
O=C(CSc1nnc(NC2CCCCC2)s1)NN1C(=O)NC2(CCCCC2)C1=O	21.8	0.0663	4.5	-0.0742	-2.5
CC1CCCCC1NC(=O)C(Cc1ccccc1)NS(=O)(=O)c1cccs1 (stereo not drawn)	26.9	.	9.7	-0.521	58.5*
Cc1ccc(SC(C)C(=O)Nc2cccnc2)cc1 (stereo not drawn)	-23.0	-0.396	11.1	.	-3.4
O=C(CN1C(=O)C2C3C=CC(C3)C2C1=O)NCc1ccc2c(c1)OCO2 (stereo not drawn)	-7.4	0.0269	12.4	.	1.6
CN(C)C(=O)CSc1nnc(Cc2ccccc2)n1CC1CCCO1 (stereo not drawn)	-7.0	0.785	1.4	0.13	-3.8
Cc1ccccc1NC(=S)N(Cc1cccs1)C1CCCCC1	-1.8	0.00435	67.1*	-0.0942	37.6
CN(C(=O)COC(=O)c1ccccc1Nc1ccccc1)C1CCS(=O)(=O)C1 (stereo not drawn)	-16.7	0.037	16.2	-0.113	0.0
O=C1CCCC2=C1C(c1ccccc1)C1C(=O)c3ccccc3C1=N2 (stereo not drawn)	12.1	-0.606	10.4	0.779	62.2*
CN(C1CCCC1)C1CCN(C(=O)CNC(=O)/C=C/c2cccc(C(F)(F)F)c2)CC1	-2.4	0.0157	3.5	-1.49	76.3*
Cc1ccnc(NC(c2ccccn2)c2c(C)[nH]c3ccccc23)c1 (stereo not drawn)	4.5	-0.708	-5.7	.	74.1*
COC(=O)CNc1cccc(C(F)(F)F)c1	-8.4	0.037	-4.8	-0.154	-8.3
Fc1ccccc1C1c2cccn2CCN1C(=S)Nc1cccc(Br)c1 (stereo not drawn)	-17.3	0.498	59.2*	-0.817	3.2
C=CCNC(=O)/C(C#N)=C/c1c(C)nn(-c2ccccc2)c1Cl	13.7	-3.32	36.0	-3.04	99.2*
COc1ccc(CNC(=O)COc2ccc(S(=O)(=O)NC(C)C)cc2)cc1	-15.0	-0.199	4.5	.	64.6*
CC(C)(C)OC(=O)NCCCC[C@H](NC(=O)c1nc[nH]c1C(=O)NC1CCN(C(=O)OC(C)(C)C)CC1)C(=O)OC(C)(C)C	19.1	-0.495	.	.	.
O=C(Nc1nnc(C2CC2)o1)c1ccc(S(=O)(=O)N2CCc3ccccc3C2)cc1	-21.4	1.35	63.8*	0.332	0.1
Cc1ccc2nc(SCC(=O)c3ccc(O)cc3O)[nH]c2c1	30.8	-0.956	.	.	.
Clc1ccc(C2=Nn3c(Cn4nnc5ccccc54)nnc3SC2)cc1	13.5	-0.669	.	.	.
O=C(CN1CCCC(O)C1)N1c2ccccc2Sc2ccc(C(F)(F)F)cc21 (stereo not drawn)	-7.4	.	-3.2	.	10.2
CCOC(=O)C1(Cc2cccc(OC)c2)CCN(Cc2cccnc2)CC1	-28.4	0.00968	-9.8	.	55.1*
CC(=O)NN1C(=O)c2ccccc2NC1c1ccc([N+](=O)[O-])o1 (stereo not drawn)	-3.2	-0.372	5.8	0.257	66.0*
O=C(CSc1nnc(-c2ccncc2)n1Cc1ccco1)Nc1nccs1	8.1	0.589	-1.1	.	-3.3
Cc1[nH]n(-c2nc(-c3ccc(Cl)cc3)cs2)c(=O)c1N=Nc1ccc(O)cc1	-167.3	-0.125	18.2	0.719	71.5*
COc1ccc(-c2nc3n(c(=O)c2C#N)CCS3)cc1	-158.1	.	-0.7	-0.0693	-5.1
O=C(Nc1ccccc1-c1ccccc1)NC1CC2CCCC(C1)N2Cc1ccc(F)cc1 (stereo not drawn)	-5.7	-0.00506	-5.8	-3.03	69.2*
SMILES	m-calpain inh	Cl transport mod	WT yeast gro inh	ROMK primary	Lmaj promast
Cc1ccc([N+](=O)[O-])cc1S(=O)(=O)NCCc1c(C)[nH]c2ccccc12	-0.4	1.28	1.8	-0.209	95.9*
COC(=O)CCC(=O)NNC(=O)c1cccc(Br)c1	-6.2	-0.871	-2.4	-0.581	40.8
Cc1cccc2cc(CN(Cc3cccnc3)C(=S)NCCCN(C)C)c(=O)[nH]c12	-10.4	-0.803	5.9	-0.129	-6.8
COc1ccccc1C1/C(=C(/O)c2ccccc2)C(=O)C(=O)N1CC(C)O (stereo not drawn)	29.6	0.14	11.7	0.288	-0.1
O=C(NC1CC1)c1ccc(CN(c2ccccc2)S(=O)(=O)c2ccccc2)cc1	6.4	0.545	1.2	0.985	58.0*
CCOc1cc(/C=C/c2cc(C(=O)O)c3ccccc3n2)ccc1O	20.2	-0.0835	10.1	-0.259	75.5*
CN(C)CCCN1C(=O)c2oc3ccc(F)cc3c(=O)c2C1c1cccnc1 (stereo not drawn)	-14.0	1.33	-3.2	.	-3.7
CCOc1ccccc1N(CC(=O)Nc1c(C)n(C)n(-c2ccccc2)c1=O)S(=O)(=O)c1ccccc1	-32.6	-0.93	3.4	-0.375	-3.5
Cc1ccc(CNc2ncc(-c3ccc4c(c3)OCO4)n2C)cc1	-24.4	.	10.7	.	87.6*
CCCSc1nc(N)cc(=O)[nH]1	6.0	-0.215	22.4	.	-6.6

Compound activity as filed in PubChem.
